Screening data deposited in PubChem BioAssay by several laboratories.
Only some compounds are listed: those with a hit (about 2.7% of all), similar ones and a draw of the others.
rCAG RNA binder: binds r(CAG) RNA repeats; r(CAG) RNA repeat, TO-PRO-1 dye displacement fluorescence; inhibition, % at 3 µM; 370,000 compounds, 1.3% hits; AID 651821;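 active = inhibition above the plate cutoff, the mean of all test compounds on that plate plus 3 SD, cut at about 35% in these data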;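 note: higher means more dye released from RNA so lower well fluorescence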
MsrA inh: inhibitors of bovine MsrA. purified bovine MsrA, absorbance read-out. inhibition, % at 15.5 µM. 360,000 compounds, 0.75% hits. AID 651718
MsrA act: activates bovine MsrA enzyme | purified bovine MsrA, absorbance read-out | activation, % at 10.6 µM | 360,000 compounds, 0.3% hits | AID 602163; in the data active = activation above about 7.5%
NadD inh: inhibitors of Staphylococcus aureus NadD; AID 602399; inhibition, % at 20 µM; 360,000 compounds, 0.78% hits; purified NadD enzyme, colorimetric absorbance read-out; in the data active = inhibition above about 26%
MsrA conf: bovine MsrA inhibition, confirmed. shares compounds with MsrA inh. purified bovine MsrA, absorbance read-out. inhibition, % at 15.5 µM. 2,300 compounds, 41% hits. AID 651822;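 note: coupled to thioredoxin reductase with NADPH and selenocystamine and DMSO as substrate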
Of the large screens only hits and unclear results are named; the others gave an inactive call (follow-up assays come after a bar, where shown). Cut-off read from the data, not from the text of the source, unless noted: active = inhibition above about 4.5%; inactive = the rest.

CC(=O)Nc1ccc(NC(=O)Cc2ccc(S(=O)(=O)N3CCCCC3)cc2)cc1	none
O=C1CS/C(=N/N=C/c2ccncc2)N1	none
O=c1[nH]c(-[n+]2ccccc2)c(/C=N/N=C(\[O-])c2ccccc2)s1	MsrA inh 5.0 | MsrA conf 5.2
O=[N+]([O-])c1ccc(S(=O)(=O)NN=Cc2ccc(Cl)c(Cl)c2)cc1	none
O=C(Nc1cc([N+](=O)[O-])ccc1N1CCOCC1)c1cccs1	none
O=c1[nH]ncc(N/N=C/c2ccccc2)c1Cl	MsrA inh 7.2 | MsrA conf 6.8
Cc1ccc(NC(=O)c2cc3ccccc3oc2=N)cc1	none
O=C(CSc1nnnn1-c1ccc(F)cc1F)Nc1ccccc1F	none
CCN(C[C@H]1N[C@@](C)(C(=O)OC)[C@H]2C(=O)N(C)C(=O)[C@@H]12)S(=O)(=O)c1ccc(C)cc1	none
CCOC(=O)C1CC2=C(CCCC2=O)NC1=O (stereo unspecified)	none
O=C(O)CCNC(=O)/C(=C\C=C\c1ccccc1)NC(=O)c1ccccc1	MsrA inh 6.8 | MsrA conf inactive
O=C(Nc1ccc(Br)cc1)c1cccc(S(=O)(=O)Nc2ccccn2)c1	none
O=C(N/N=C/c1cnc2ccccc2n1)c1cccc(F)c1	MsrA inh 5.8 | MsrA conf inactive
CCC(=O)c1ccc(OCC(=O)NNC(=O)c2cc(C)oc2C)cc1	none
COCCOC(=O)c1c(C)oc2ccc(NS(=O)(=O)c3cccs3)cc12	none
O=C(Nc1ccc(F)cc1)C(c1cc2ccccc2o1)N1CCN(c2cccc(C(F)(F)F)n2)CC1 (stereo unspecified)	none (no result: MsrA act, NadD inh)
CC(=O)Nc1cccc(OCCCNC(=O)c2ccc(C(C)(C)C)cc2)c1	none
CCOc1ccc2nc(SCC(=O)c3ccc(O)cc3O)sc2c1	none
Cc1ccc2c(c1)N(CC(=O)NCCCN1CC(C)CC(C)C1)C(=O)c1cccnc1O2 (stereo unspecified)	none
CC1C(=O)c2ccccc2CC1C(=O)O (stereo unspecified)	none
COc1cccc2cc(-c3csc(CCn4nc(C)cc4C)n3)c(=O)oc12	MsrA inh 5.5 | MsrA conf inactive
N#CC(Cc1cccs1)c1nc2ccccc2[nH]1 (stereo unspecified)	none
CCOC(=O)C1C(=O)CC(C)(O)C(C(=O)OCC)C1c1ccc(F)cc1 (stereo unspecified)	none
COc1cc(OC)c(OC)cc1/C=N/NC(=S)NCC1CCCO1 (stereo unspecified)	MsrA inh 5.9 | MsrA conf 4.9
COc1ccccc1/C=C/C=N/NC(=O)Cc1cccn1C	MsrA inh 5.8 | MsrA conf 4.9
CC(=O)Nc1ccc(/C=N/NC(=O)c2cccc(S(=O)(=O)N3CCOCC3)c2)cc1	MsrA inh 6.2 | MsrA conf inactive
CC(C)C(=O)Nc1cccc(COc2ccc(CN(Cc3ccccc3)C(=O)OC(C)(C)C)cc2)c1	none
Cc1ccc(N2C(=O)c3ccccc3C2C(=O)c2ccc(O)cc2O)cc1 (stereo unspecified)	MsrA inh 6.2 | MsrA conf 6.0
COc1ccccc1/C=C\C=N\NC(=O)CCn1nnc2ccccc21	MsrA inh 5.0 | MsrA conf inactive
COc1ccc(/C=C2\Oc3cc(OCC(=O)N4CC(O)C[C@H]4C(=O)O)ccc3C2=O)c(OC)c1OC (stereo partly specified)	MsrA inh 4.9 | MsrA conf inactive
N/C(=N\N=C\c1ccc2c(c1)OCO2)c1nonc1N	MsrA inh 7.3 | MsrA conf inactive
Cc1nc(Nc2ccncc2)c2oc3ccccc3c2n1	MsrA inh 5.4 | MsrA conf inactive
COc1ccc(/C=C2/SC(=O)N(CCC(=O)Nc3ccc(C)cc3)C2=O)cc1OC	none (no result: MsrA act, NadD inh)
C/C=C/C(=O)N1CCC(C(=O)NCC2COc3ccccc3O2)CC1 (stereo unspecified)	none (no result: MsrA inh, MsrA act, NadD inh)
COc1cc2c(cc1OC)-c1cc(Nc3ccccc3)nc(=O)n1CC2	MsrA inh 5.1 | MsrA conf inactive
CN(C)c1ccc(NC2=C(Cl)C(=O)c3ccccc3C2=O)cc1	MsrA inh 8.2 | MsrA conf inactive
CCC(=O)N/N=C/c1ccc(-c2ccc(Cl)cc2)o1	MsrA inh 4.8 | MsrA conf inactive
O=C(CSc1ccncc1)Nc1ccc(S(=O)(=O)Nc2nccs2)cc1	none
Cc1ccc2nc(/C(C#N)=C\c3ccc([N+](=O)[O-])o3)[nH]c2c1	none
O=C(Nc1cccc(NC(=O)C2CCCO2)c1)C1CCCO1 (stereo unspecified)	none
CCOc1ccc(/C=N/n2nnnc2N)cc1OCC	MsrA inh 4.8 | MsrA conf inactive
CC1(C)CC(=O)C(C=Nc2ccc3[nH]ncc3c2)=C(O)C1	MsrA inh 5.6 | MsrA conf 4.8
COc1ccc(Nc2cc3n(c(=O)n2)CCc2cc(OC)c(OC)cc2-3)cc1	MsrA inh 5.5 | MsrA conf inactive
CC1(C)Cc2c(sc(/N=C/N3CCCC3)c2C#N)C(C)(C)N1	MsrA inh 5.1 | MsrA conf inactive
Cc1c(=O)n(OCc2ccccn2)c2ccccc2[n+]1[O-]	MsrA inh 4.9 | MsrA conf inactive
O=C(CN1CCN(Cc2ccccc2)CC1)N/N=C\C=C/c1ccco1	MsrA inh 6.9 | MsrA conf 5.5
CS(=O)(=O)N(CC(=O)N1CCN(Cc2ccccc2)CC1)c1cccc(Cl)c1	none
Cc1ccc(N=Nc2c(N)nn(-c3ccccc3)c2N)cc1	MsrA inh 5.0 | MsrA conf inactive
O=C(Cc1cccs1)N1CCC(c2nc3c(nnn3Cc3ccccc3)c(=O)[nH]2)CC1	none
Fc1ccc(C2Nc3cccc4cccc(c34)N2)cc1	none
CCOC(=O)c1[nH]c2ccc(F)cc2c1NC(=O)c1cc(OC)c(OC)c(OC)c1	none
Cc1ccc(NC(=O)C2CCCO2)cc1[N+](=O)[O-] (stereo unspecified)	MsrA inh 39.4 | MsrA conf 8.4
CCCS(=O)(=O)NC(=O)C1(C)CCCN(C(=O)c2cccc(OC(F)(F)F)c2)C1 (stereo unspecified)	none
Cc1cc(N2CCCC2)c(C)cc1C=O	MsrA inh 5.1 | MsrA conf inactive
O=C(Nc1ccc(O)cc1)c1cccc(Oc2ccc([N+](=O)[O-])cc2)c1	none
COc1cc(OC)c(OC)cc1/C=N/NC(=S)NCCN1CCOCC1	MsrA inh 5.1 | MsrA conf inactive
O=C1c2ccccc2C(=O)N1c1nccs1	none
CC(c1nccs1)N(C)c1nc2nonc2nc1N(C)C (stereo unspecified)	MsrA inh 4.9 | MsrA conf inactive
NS(=O)(=O)c1cc(C(=O)OCC(=O)Nc2ccccc2[N+](=O)[O-])ccc1Cl	MsrA inh 12.5 | MsrA conf 6.0
COc1cc2c(cc1OC)C(=S)NC1(CCCC1)C2	MsrA inh 6.1 | MsrA conf inactive
CC1(C)CC(=O)C(C=Nc2ccc(O)cc2)=C(O)C1	MsrA inh 5.4 | MsrA conf inactive
COc1cc(/C=C(/C(=O)O)c2ccc(-c3ccccc3)cc2)cc(OC)c1OC	none
C1CC1Cc1noc(CN2CCN(C3C4CC5CC(C4)CC3C5)CC2)n1 (stereo unspecified)	none
Nn1c(SCC(=O)Nc2nccs2)nnc1-c1cc(-c2ccc(Cl)cc2)n[nH]1	none (no result: MsrA inh, MsrA act, NadD inh)
COc1cc(/C=N/NC(=S)NCCN2CCOCC2)cc(OC)c1O	MsrA inh 5.2 | MsrA conf 5.7
